Reference: the supplement of paper PMC10981050

These compounds were tested on OCI-AML2 (assay: cell viability relative to vehicle control; higher = less cytotoxic). Details: 10 µM; SRSF2 genotype: wt/wt.
In short: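 Screening covered the Selleck bioactive, kinase and epigenetic probe libraries, less identity-inconsistent compounds, on CRISPR-edited mutant clones and isogenic wild-type clones of four leukaemia lines. Cells, at 2000 per well in 50 µL medium, received a single 10 µM acoustically dispensed dose. After 48 h the supernatant was removed and CellTiter-Glo luminescence was read. Viability was analysed in Genedata Screener as percent of the on-plate vehicle control.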

| SMILES | cell viability [%] |
| --- | --- |
| CO[C@@]1(NC(=O)CSC[C@@H](N)C(=O)O)C(=O)N2C(C(=O)O)=C(CSc3nnnn3C)CS[C@@H]21 [Cefminox Sodium] | 98 |
| CNC[C@H](O)[C@@H](O)[C@H](O)[C@H](O)CO [Meglumine] | 109 |
| CCCCCCCCCCCCCC(=S)NCCCC[C@H](NC(=O)OCc1ccccc1)C(=O)Nc1ccccc1 [Thiomyristoyl] | 86.3 |
| Cc1cc(C(=O)NOCCO)c(Nc2ccc(I)cc2F)n(C)c1=O | 42.9 |
